Screens (PubChem BioAssay)
IDE exosite inh: exo-site inhibitors of human IDE, primary screen, biochemical, fluorescence anisotropy, probe displacement. z-score at 20 µM. purified IDE, FL-6b probe fluorescence polarization; active compounds read low. hit rate 6.3% among 17,000. Insulin-degrading enzyme (Homo sapiens), P14735. AID 1259349, 2017;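 active = z-score of -3 or lower, meaning strong loss of probe binding signal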;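 also: His-tagged human IDE residues 42-1019 made in E. coli with 30 nM FL-6b probe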
An asterisk follows results filed as active. The entries come from a sample that favours hits as a whole.

SMILES	IDE exosite inh
CC(=O)N1CC(=O)N2[C@H](CO)[C@H](c3ccc(C#Cc4cccnc4)cc3)[C@@H]2C1	2.14
CCS(=O)(=O)N1CC2(CN(Cc3cccc(Cl)c3)[C@@H](CO)c3c2c2ccc(OC)cc2n3C)C1	-0.298
O=C(Cc1ccccn1)N1[C@H](CO)[C@H]2c3ccccc3NC[C@H]21	2.05
COc1ccc(-c2ccc([C@@H]3[C@@H](CO)N4C(=O)CN(C(=O)C5CCC5)C[C@@H]34)cc2)cc1	2.35
CN1C(=O)c2cc(NC(=O)c3cnccn3)ccc2OC[C@H]2O[C@@H](CC(=O)N[C@@H]3CCN(Cc4ccccc4)C3)CC[C@@H]21	-6.99*
COc1ccc(CN(C)C[C@H]2OCCCC[C@@H](C)Oc3ccc(NC(=O)C4CCCCC4)cc3C(=O)N([C@@H](C)CO)C[C@@H]2C)cc1	1.14
COc1cccc(-c2ccc([C@H]3[C@H](CO)N4C(=O)CN(C(=O)NC(C)C)C[C@@H]34)cc2)c1	-6.95*
COc1ccc2c3c(n(C)c2c1)[C@H](CO)N(S(=O)(=O)c1cn(C)cn1)CC31CCN(C)CC1	1.44
CC(C)C#Cc1ccc([C@H]2[C@@H](CO)N3CCCCN(C(=O)NC(C)C)C[C@H]23)cc1	-1.82
CCCNC(=O)N1CC2(C1)CN(Cc1ccc(F)cc1)[C@H](CO)c1[nH]c3cc(OC)ccc3c12	0.533
O=C(C1CCCC1)N1CC(=O)N2[C@@H](CO)[C@@H](c3ccc(C#CC4CCCC4)cc3)[C@@H]2C1	3.07
CCCN1[C@H](CO)[C@H](c2ccc(C3=CCCC3)cc2)[C@H]1CN(C(C)=O)C1CCCC1	0.719
Cc1cccc(S(=O)(=O)N2CCCCN3[C@H](C2)[C@H](c2ccc(C#C[C@H](C)O)cc2)[C@@H]3CO)c1	2.03
CCS(=O)(=O)N1CC(=O)N2[C@H](CO)[C@@H](c3ccc(-c4ccccc4C)cc3)[C@H]2C1	-0.81
COc1ccccc1-c1ccc([C@@H]2[C@H]3CN(C(=O)c4ccncc4)CCCCN3[C@H]2CO)cc1	-13.7*
OC[C@H]1[C@H](c2ccc(-c3ccc(F)cc3)cc2)[C@H]2CN(Cc3cccnc3)CCCCN21	1.38
CN(C)CC(=O)N1[C@H](C#N)[C@@H](c2ccc(-c3ccc(C(=O)N(C)C)cc3)cc2)[C@@H]1CO	1.67
O=C(C1CC1)N1CC(=O)N2[C@H](CO)[C@@H](c3ccc(C#Cc4cccc(F)c4)cc3)[C@@H]2C1	-5.67*
OC[C@@H]1[C@@H](c2ccc(-c3ccccc3)cc2)[C@H]2CN(Cc3cncnc3)CCCCN12	2.71
CN(C)CC#Cc1ccc([C@@H]2[C@@H](CO)N3CCCCN(S(=O)(=O)c4ccccc4F)C[C@@H]23)cc1	3.7
COc1ccc(C#Cc2ccc([C@H]3[C@@H](CO)N4CCCCN(C(=O)Nc5ccccc5)C[C@@H]34)cc2)cc1	0.819
COc1ccc(S(=O)(=O)N2CCCCN3[C@@H](CO)[C@H](c4ccc(C5=CCCC5)cc4)[C@@H]3C2)cc1	2.08
CCS(=O)(=O)N1CCCCN2[C@H](CO)[C@@H](c3ccc(C#Cc4ccccc4OC)cc3)[C@@H]2C1	-11.4*
N#C[C@@H]1[C@@H](c2ccccc2)[C@H](CO)N1C(=O)c1ccc2c(c1)OCO2	-0.312
O=C(C1CCC1)N1CC(=O)N2[C@H](CO)[C@@H](c3ccc(Br)cc3)[C@H]2C1	-0.543
SMILES	IDE exosite inh
Cc1ccccc1-c1ccc([C@@H]2[C@@H](CO)N3C(=O)CN(C(=O)Nc4cccc(F)c4)C[C@H]23)cc1	-2.07
O=S(=O)(Cc1ccccc1)N1CCCCN2[C@H](CO)[C@H](c3ccc(-c4ccccc4)cc3)[C@@H]2C1	1.42
CN(C)C(=O)c1ccc(-c2ccc([C@H]3[C@H]4CN(C(=O)C5CC5)CCCCN4[C@H]3CO)cc2)cc1	2.24
CN1C(=O)c2cc(NC(=O)Nc3ccc(Cl)cc3)ccc2OC[C@H]2O[C@@H](CC(=O)NCCN3CCCCC3)CC[C@@H]21	-4.65*
C[C@H](CO)N1C[C@H](C)[C@H](CN(C)Cc2ccc(Oc3ccccc3)cc2)Oc2ccc(N(C)C)cc2C1=O	-4.24*
COc1ccccc1C#Cc1ccc([C@H]2[C@H](C#N)N(C(=O)C3CCC3)[C@H]2CO)cc1	-8.07*
CCCNC(=O)N1[C@@H](CO)[C@@H](c2ccccc2)C12CN(CCC(F)(F)F)C2	-0.475
COc1cccc(-c2ccc([C@@H]3[C@@H](CO)N(C(=O)Cc4ccccc4)[C@H]3C#N)cc2)c1	3.62
COc1ccc(-c2ccc([C@H]3[C@@H](CO)N4CCCCN(CC5CCOCC5)C[C@H]34)cc2)cc1	-0.348
CCS(=O)(=O)N1CC(=O)N2[C@H](CO)[C@@H](c3ccc(C4=CCCCC4)cc3)[C@@H]2C1	-0.204
COc1cccc(-c2ccc([C@@H]3[C@@H](CO)N4C(=O)CN(C(=O)C5CC5)C[C@@H]34)cc2)c1	-14.8*
O=C(CCN1CCCCC1)NCC[C@@H]1CC[C@H](NS(=O)(=O)c2cccc(Cl)c2)[C@@H](CO)O1	0.321
CCC(=O)NC[C@H]1[C@@H](c2ccc(-c3cccc(F)c3)cc2)[C@@H](CO)N1C(=O)CC	1.49
CCC(=O)N1CCCCN2[C@@H](CO)[C@H](c3ccc(C#Cc4cccnc4)cc3)[C@@H]2C1	-5.36*
N#C[C@@H]1[C@@H](c2ccccc2-c2ccccc2)[C@H](CO)N1C(=O)Cc1ccccc1	1.41
Cc1noc(C)c1NC(=O)N(C)C[C@@H]1OCc2cnnn2CCCC(=O)N([C@H](C)CO)C[C@H]1C	-0.585
CO[C@@H]1CN(C)C(=O)c2cc(NC(=O)Nc3cc(F)ccc3F)ccc2OC[C@H](C)NC[C@H]1C	2.2
O=C(C1CCC1)N1CC(=O)N2[C@H](CO)[C@H](c3ccc(-c4ccccc4F)cc3)[C@@H]2C1	-3.17*
O=C1NCCOCc2cnnn2CC[C@H]1Cc1ccc(F)cc1	0.651
O=C(C1CCCC1)N1CC(=O)N2[C@H](CO)[C@@H](c3ccc(-c4ccccc4F)cc3)[C@H]2C1	2.79
COc1ccccc1-c1ccc([C@H]2[C@H]3CN(C(=O)NC4CCCC4)CCCCN3[C@H]2CO)cc1	-13.7*
OC[C@H]1[C@@H](c2ccc(-c3cccc(F)c3)cc2)[C@@H]2CN(Cc3cncnc3)CCCCN12	0.0138
O=C(C[C@H]1C[C@H]2c3cc(NC(=O)C4CCOCC4)ccc3O[C@H]2[C@H](CO)O1)NCCN1CCCCC1	0.151
C[C@H]1CC=CC[C@@H](c2ccc3c(c2)OCO3)NC(=O)[C@H](C)N(C)C(=O)c2ccccc2O1 (mixture of isomers)	-0.388
O=C(Nc1ccc(F)cc1)N1CCCCN2[C@H](C1)[C@@H](c1ccc(C#Cc3ccccc3)cc1)[C@@H]2CO	-0.595
SMILES	IDE exosite inh
CCCNC(=O)NC[C@@H]1[C@H](c2ccc(C3=CCCCC3)cc2)[C@H](CO)N1C(C)=O	-0.318
CCCNC(=O)N1CC(=O)N2[C@H](CO)[C@H](c3ccc(-c4ccccc4)cc3)[C@@H]2C1	-2.22
O=C(Nc1ccccc1F)N1CCCCN2[C@H](CO)[C@H](c3ccc(C4=CCCC4)cc3)[C@H]2C1	2.11
CC[C@H]1C/C=C\CCNC(=O)CCC(=O)N1	-0.524
C[C@@H]1CN([C@@H](C)CO)C(=O)c2cc(NC(=O)Cc3ccccc3)ccc2O[C@@H](C)CCCCO[C@H]1CN(C)Cc1ccncc1	2.24
O=C(c1ccc2c(c1)OCO2)N1CC(=O)N2[C@H](CO)[C@@H](c3ccc(C#CCC4CCCC4)cc3)[C@H]2C1	3.08
CN(C)C(=O)c1ccc(-c2ccc([C@H]3[C@H](CO)N4CCCCN(C(=O)C5CC5)C[C@@H]34)cc2)cc1	-4.98*
COc1cccc(-c2ccc(C3[C@@H]4CN(C(=O)c5ccc(F)cc5)C[C@H]3N4)cc2)c1 (some centres not stated)	1.85
